This passage reports growth results from PubChem BioAssay (NCI).

SMILES strings stand for the structures. This is part of a sample that, as a whole, favours compounds with a hit. Of some 83,000 tested, about 20% had one in any assay.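 Plates (96-well) were seeded with cells, treated with compound at one concentration, and incubated for 48 hours before percent growth was determined.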 Values without a mark were called inactive. Activity calls are given as the source filed them. Rule for the calls: active = growth percent below 10; inactive = the rest.

This assay has as its system HL-60(TB) leukemia. The experiment in a line: NCI-60 one-dose screen, 48 h (100 = growth as untreated, 0 = no growth, -100 = all killed). The note with it: 10 µM unless noted.
In the case of `CSc1cc(SC)ncn1`, the growth was 101%.

On to `CC[C@H](Nc1nc(N)nc(C)c1C#N)c1nc2cccc(CN(C)c3ncc(C(=O)NO)cn3)c2c(=O)n1-c1ccccc1`, for which the growth is 0.763% (active).

Regarding `CN(C)c1ccc(Cc2cc(-c3ccccc3)nn(C/C(=N/O)c3ccccc3)c2=O)cc1`, the growth was 54.3%.

Take `CCC(c1ccc(OC)cc1)C(CC)c1ccc(OCC[N+](C)(C)C)cc1` (centres undefined): the growth is -17.4% (active).

With `COc1ccc(C(=O)n2nc(-c3ccccc3)nc2N)cc1OC`, the growth was 80%.

As for `CCCCCC1CCCCN1C(=O)OCCCC` (centres undefined), the growth was 102%.

`O=C(Nc1ccc(OCc2nnc(-c3ccccc3)o2)c(F)c1)Nc1ccc(Cl)c(C(F)(F)F)c1`: the growth was -19.7% (active).

Turning to `CCOc1ccccc1/C=N\Nc1ccc(S(=O)(=O)c2ccc(N/N=C/c3ccccc3OCC)cc2)cc1`, the growth was 102%.

In the case of `C#CCNC(=O)[C@H](CC)[C@H]1CC[C@H](C)[C@H]([C@@H](C)[C@H](O)[C@H](C)C(=O)[C@H](CC)C2O[C@]3(C=CC(=O)[C@]4(CC[C@@](C)([C@H]5CC[C@](O)(CC)[C@H](C)O5)O4)O3)[C@H](C)C[C@@H]2C)O1` (some centres undefined), the growth was 1.79% (active).

Take `COc1ccc(OCC(CO)N2CCN(c3ccccc3)CC2)cc1` (centres undefined): the growth was 123%.

In the case of `COc1cccc(CNc2cccc3cn[nH]c23)c1O`, the growth is 144%.

Turning to `CC(=O)OC(C)C(=O)NCC(C)O` (centres undefined), the growth is 86.9%.

As to `O=C(NCCN1CCOCC1)OCc1ccc2c(Cl)cc(Cl)c(O)c2n1`, the growth was 73.1%.

With `COc1ccc2c(c1)C(C)Cc1c(ncnc1-n1cnc3ccccc31)N2C` (centres undefined), the growth was -5.85% (active).
